# The list is not random: actives were taken first. Their share in the collection is about 1.9%.
# OPRM1-OPRD1 inv – inverse agonists of MOR-DOR heterodimerization, primary screen, cell-based, luminescence; 340,000 compounds, 0.21% hits; inhibition, % at 9.3 µM; cell-based MOR-DOR heterodimer luminescence, inverse agonism; Mu-type opioid receptor (Homo sapiens) + Delta-type opioid receptor (Homo sapiens), …; AID 504357, 2011; in the data active = inhibition above about 22%, passing the limit was not always enough;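 also: 0% = cells with DMSO and 100% = wells without cells with DMSO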
# Target sequence (P35372 whole entry, looked up): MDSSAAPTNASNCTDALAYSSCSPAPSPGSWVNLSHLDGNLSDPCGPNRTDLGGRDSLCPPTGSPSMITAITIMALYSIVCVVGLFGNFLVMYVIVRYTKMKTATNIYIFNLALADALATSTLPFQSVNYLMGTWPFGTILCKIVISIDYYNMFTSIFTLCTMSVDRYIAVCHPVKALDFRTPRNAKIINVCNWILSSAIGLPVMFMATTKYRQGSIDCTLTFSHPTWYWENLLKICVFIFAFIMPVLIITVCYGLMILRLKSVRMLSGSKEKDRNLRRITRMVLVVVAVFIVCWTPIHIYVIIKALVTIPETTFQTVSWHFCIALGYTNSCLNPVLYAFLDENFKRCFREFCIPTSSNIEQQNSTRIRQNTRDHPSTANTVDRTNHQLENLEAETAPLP
# Target sequence (P41143 whole entry, looked up): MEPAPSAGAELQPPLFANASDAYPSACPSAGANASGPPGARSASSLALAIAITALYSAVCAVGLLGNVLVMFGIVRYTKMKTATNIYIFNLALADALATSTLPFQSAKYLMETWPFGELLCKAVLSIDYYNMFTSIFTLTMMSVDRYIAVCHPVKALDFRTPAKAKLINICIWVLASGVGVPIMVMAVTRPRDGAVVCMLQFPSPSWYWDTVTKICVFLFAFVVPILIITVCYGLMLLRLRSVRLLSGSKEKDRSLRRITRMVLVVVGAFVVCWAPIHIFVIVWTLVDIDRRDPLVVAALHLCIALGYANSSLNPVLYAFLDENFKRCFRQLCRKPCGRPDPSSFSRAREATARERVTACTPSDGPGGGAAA
# HTR5A ag – HTR5A agonists in luminescence cell assay, primary screen, counter-screen for OPRM1-OPRD1 heterodimer agonist project, full-deck HTS. 5-hydroxytryptamine receptor 5A (Homo sapiens), P47898. cell-based. activation, % at 9.3 µM. 340,000 compounds, 0.61% hits. AID 504692, 2011; in the data active = activation mostly above about 9.5%, no sharp cut-off; inactive = mostly below about 7.6%;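 also: 0% = cells with vehicle only and 100% = reference agonist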
# MsrA inhibitor – bovine MsrA enzyme inhibitors, primary screen, biochemical, absorbance, HTS; 360,000 compounds, 0.75% hits; purified bovine MsrA, absorbance read-out; inhibition, % at 15.5 µM; AID 651718, 2012; Methionine sulfoxide reductase A (Bos taurus);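 also: 0% = vehicle wells with enzyme and 100% = reference inhibitor wells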
# HTR5A inv ag – HTR5A inverse agonists in luminescence cell assay, primary screen, counter-screen for OPRM1-OPRD1 heterodimer inverse agonist project, full-deck HTS. 5-hydroxytryptamine receptor 5A (Homo sapiens), P47898. HTR5A cell line, inverse agonism. inhibition, % at 9.3 µM. 340,000 compounds, 0.083% hits. AID 504634, 2011; in the data active = inhibition mostly above about 23%, no sharp cut-off; inactive = mostly below about 18%;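 also: 0% = cells with DMSO and 100% = no-cell wells with DMSO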
# bovine MsrA act – bovine MsrA enzyme activators, primary screen, biochemical, absorbance, HTS. Methionine sulfoxide reductase A (Bos taurus). 360,000 compounds, 0.3% hits. activation, % at 10.6 µM. purified bovine MsrA, absorbance read-out; in the data active = activation above about 7.5%;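 also: 0% = vehicle and 100% = reference activator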
# OPRM1-OPRD1 ag – agonists of OPRM1-OPRD1 heterodimerization, primary screen, cell-based, luminescence. activation, % at 9.3 µM. cells. Mu-type opioid receptor (Homo sapiens) + Delta-type opioid receptor (Homo sapiens), …. AID 504326, 2011. 340,000 compounds, 0.3% hits; in the data active = activation above about 18%;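 also: 0% = vehicle-treated cells and 100% = reference agonist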
# MsrA conf – bovine MsrA inhibitors, retest, confirmation, biochemical, absorbance, HTS | shares compounds with MsrA inhibitor | purified bovine MsrA, absorbance read-out | inhibition, % at 15.5 µM | 2,300 compounds, 41% hits;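 also: coupled to thioredoxin reductase with NADPH and selenocystamine and DMSO as substrate; 0% = vehicle only and 100% = full effect of reference inhibitor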
# Numbers without * were called inactive; . = no result shown. Rule as the data show it, unless noted: active = inhibition above about 4.5%; inactive = the rest.
SMILES,OPRM1-OPRD1 inv,HTR5A ag,MsrA inhibitor,HTR5A inv ag,bovine MsrA act,OPRM1-OPRD1 ag,MsrA conf
Cc1cccc2nc(-c3ccco3)c(Nc3ccccc3)n12,9,1,0,-8,-4,-2,.
CCc1nnc(N/N=C/c2c(Cl)cccc2Cl)n1N,-3,0,0,-30,5,1,.
Cc1ccccc1-c1ccc2c(c1)[C@@H]1C[C@H](N(C)S(=O)(=O)c3ccc(Cl)cc3)[C@H]([C@H](C)O)CN1CC2,.,.,1,.,.,.,.
CCn1c(/C=C/c2ccc(O)cc2)nc2ccccc2c1=O,10,1,5.3*,11,-7,-2,4.8*
CN1c2ccccc2C(O)=C(C(=S)Nc2ccc(Cl)cc2)S1(=O)=O,17,4,5.4*,-16,-11,-3,6.0*
COc1ccc(C(=NNc2ccccc2C(=O)O)c2ccc(OC)cc2)cc1,6,7,5.1*,-26,-8,-1,3
Cn1c(=O)c2c(c3ccccc31)OC(C)(C)C=C2,.,.,2,.,.,.,.
Cc1nc(NC(=O)c2ccc(Br)s2)sc1C(=O)N(C)C,-3,0,5.0*,8,-13,1,2
CC(C)(C)n1nc(C2CC2)cc1NC(=O)Nc1ccccc1,.,.,1,.,.,.,.
COc1ccc(C(=O)Nc2ccc3c(c2)C(=O)c2ccccc2C3=O)cc1OC,-16,3,0,-10,-7,3,.
CCOC(=O)c1cccnc1SCC(=O)N(CC)c1cccc(C)c1,5,3,5,-9,-4,-1,.
CCCCCCCCN1C(=O)[C@H](CC(=O)NCc2ccc(C)o2)C[C@@]2(C(=O)OCC)CCC=C12,.,.,1,.,.,.,.
CCCCCCCCN1C(=O)[C@@H](CC(=O)NCCC(C)C)C[C@@]2(C(=O)OC)C1=C[C@H](C1CCCC1)O[C@@H]2C,.,.,0,.,.,.,.
CC1(C)CC(N2CCCC2)=CC(=[N+]2CCCCCC2)C1,12,2,6.7*,16,-10,-2,4.9*
Cc1cc([N+](=O)[O-])ccc1Nc1nc2ccccc2n2cnnc12,-9,0,6.4*,0,5,2,8.3*
C[C@@H]1CN([C@@H](C)CO)C(=O)CCCn2cc(nn2)CO[C@H]1CN(C)C(=O)Nc1ccc2c(c1)OCO2,.,.,0,.,.,.,.
N#Cc1c(-n2cccc2C=O)sc2c1CCCC2,16,-1,11*,2,-5,-3,10.0*
Cc1cc(C)c(NC(=O)COC(=O)c2ccc([N+](=O)[O-])s2)c(C)c1,2,-3,0,0,-4,0,.
COc1ccc(/C=C/C(=O)Nc2nc(C)c(C(=O)N(C)C)s2)cc1,8,0,5.4*,-21,-6,-1,6.5*
O=C1c2ccccc2C(=O)c2c1ncn2-c1ccccc1,-23,4,0,2,6,4,.
Fc1cnc(N2CCOCC2)nc1N1CCc2ccccc21,-15,0,8.0*,1,-1,3,3
COc1cc(/C=N/N=C2/C(=O)Nc3ccccc32)ccc1O,13,-5,4.9*,12,-5,-3,2
O=C(/C=C/c1cccs1)Nc1nncs1,12,2,5.9*,1,-6,-2,4
COC(=O)[C@]12C[C@H](CC(=O)NCc3cccs3)C(=O)N(Cc3ccccc3)C1=C[C@H](C1CCCC1)O[C@@H]2C,.,.,1,.,.,.,.
COc1cc(/C=N/Nc2nncn2N)ccc1OCc1c(C)no[n+]1[O-],-32,0,1,7,6,6,.
SMILES,OPRM1-OPRD1 inv,HTR5A ag,MsrA inhibitor,HTR5A inv ag,bovine MsrA act,OPRM1-OPRD1 ag,MsrA conf
COc1ccccc1CCn1cnc(-c2cccc(Cl)c2)c1CC(C)C,.,.,1,.,.,.,.
Cc1c(C)n(CCCN(C)C)c2ncnc(NCc3ccccc3)c12,18,-1,-1,4,-1,-4,.
CCc1cccc(C)c1Nc1nc2ccccc2n2cnnc12,2,0,5.4*,-1,-3,0,4
O=C(/C=C/c1cccs1)Nc1scc(-c2ccccc2)c1C(=O)O,10,-5,11*,12,-9,-2,5.6*
CCOc1ccc(-n2c(N)c(C(=O)NCc3cccnc3)sc2=S)cc1,8,-1,1,3,-5,-1,.
CC1(C)CC(=O)C=C(N2CCNCC2)C1,-6,-3,1,-12,0,1,.
CCOC(=O)c1cnc(/N=C/N(C)C)s1,-11,2,5.0*,-4,-5,2,4
CC1CCc2c(sc(NC(=O)c3ccco3)c2C(=O)O)C1 (stereo not given),16,6,5.8*,-16,-3,-3,4.7*
CC1CC(C)C[N+](=C2C=C(N3CCCC3)CC(C)(C)C2)C1 (stereo not given),3,7,5.8*,-21,-10,-1,4
N#Cc1c(SCC(=O)Nc2nccs2)sc2c(O)cc(=O)[nH]c12,15,1,4.9*,-3,-5,-3,2
CC1=Nc2cc(C(=O)NCCN3CCOCC3)ccc2Sc2c(C)ccc(C)c21,12,1,1,0,-1,-2,.
COc1cc(/C=N/N=C2/NC(=O)C(c3ccccc3)S2)ccc1O (stereo not given),9,1,4.9*,20,-10,-2,4
COC(=O)C1=C(C)N(Cc2ccc(C(F)(F)F)cc2)C(=NCc2ccc(OC)cc2)NC1c1ccccc1 (stereo not given),.,.,-1,.,.,.,.
COC(=O)[C@]12C[C@H](CC(=O)NCc3ccccc3)C(=O)N(CCC3=CCCCC3)C1=C[C@H](COCc1ccccc1)O[C@@H]2C,.,.,1,.,.,.,.
CC1(C)CC(N2CCN(c3ccccc3)CC2)=CC(=[N+]2CCCC2)C1,12,0,5.5*,4,-5,-2,5.0*
CCNC(=O)c1cc2c(c(-c3cccc(-c4cncnc4)c3)n1)[C@@H](CCO)N(C(C)=O)C2,.,.,1,.,2,.,.
COc1ccc(-c2nc(C)c(C(C)=O)n2O)cc1[N+](=O)[O-],19,-1,4.8*,3,-4,-4,3
COCCn1c(/C=C/c2ccccc2)nc2ccccc21,2,-2,5.1*,-26,-5,0,4
CC(=O)COc1c(-c2ccco2)oc2ccccc2c1=O,12,-1,4.8*,4,-5,-2,4
COc1cc(/C=N/N=C2/NC(=O)C(Cc3ccc(F)cc3)S2)ccc1O (stereo not given),8,-1,4,3,-2,-1,.
O=C(Nc1sc2c(c1C(=O)O)CCCCC2)c1ccco1,9,-6,6.0*,0,-1,-2,4
COc1ccc(/C=C/C(=O)Nc2nc(C)c(C(=O)N(C)C)s2)cc1OC,11,-6,5.7*,16,-5,-2,5

# Assay outcomes: PubChem BioAssay, The Scripps Research Institute Molecular Screening Center
